Assay [1] can be described thus: OD615 S. cerevisiae growth inhibition, permissive medium, pilot counter-assay, permissive growth control for S. cerevisiae lifespan shortening project (AID 705;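 active = growth inhibition above 25% in both replicates, a cutoff set 3 SD above the mean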). Conditions: OD615, 24 h, at 10 µM, stronger effect = higher value.
Assay [2] in a line: Restrictive medium S. cerevisiae growth inhibition, OD615, pilot screen of yeast lifespan reduction project, restrictive growth control (AID 706;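 active = growth inhibition above a set limit, 3 SD over mean compound inhibition, in both replicates, cut at about 43% in these data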;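 also: modified DeaD lifespan yeast strain shifted to restrictive glucose medium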). As to conditions: OD615, 48 h, at 10 µM, stronger effect = higher value.
Assay [3] is described as follows: viability gain of MRP-1-high H69AR cells under doxorubicin, pilot screen, MRP-1 activator project, CellTiter-Glo, duplicate (AID 807).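 Also: compound pretreatment 18-22 h then 72 h combined with doxorubicin; 0% = doxorubicin alone and 100% = vehicle without doxorubicin.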 Conditions: H69AR viability with doxorubicin, CellTiter-Glo luminescence; at 10 µM; stronger effect = higher value. (In general: ATP-based viability assays read luminescence as a measure of living cells.)
A short description of assay [4]: growth suppression of beta-catenin knockout HCT116, pilot screen, human colon tumor cells (AID 823;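 active = cell viability at or below a set limit in both duplicate runs, the limit being the all-compound median minus 4 SD, cut at about 23% in these data, passing the limit was not always enough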;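 also: 0% = wells killed by 20 µM Hyamine and 100% = untreated DMSO cell wells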). Conditions: CellTiter-Glo, 60 h, at 10 µM, stronger effect = lower value.
Assay [5] in a line: growth suppression of PTEN-deleted HCT116, pilot screen, cell-based, HCT116 clonal line, CellTiter-Glo (AID 824;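 active = viability at or below 27.92% in each of two runs, the all-compound median minus 4 SD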;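 also: 0% = 20 µM Hyamine control and 100% = vehicle cell control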). Conditions: 60 h, at 10 µM, stronger effect = lower value.
Assay [6] in a line: inhibitors of the yeast RAM network, pilot screen, dse1pr::URA3 reporter, 5-FOA selection (AID 869;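 active = inhibition over a set limit, the all-compound mean plus 3 SD, in both replicate runs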;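 also: 0% = DMSO wells with no growth and 100% = 10 µM 1-NA-PP1 with full growth; RAM network block rescues cells from 5-FOA so hits raise OD615 growth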). As to conditions: S. cerevisiae dse1pr::URA3 5-FOA growth, OD615, 2 d; at 10 µM; stronger effect = higher value; strain carries analog-sensitive mutant Cbk1 kinase.
Assay [7] in a line: reversal of MRP1-mediated doxorubicin resistance, pilot screen, H69AR cells, doxorubicin co-treatment (AID 601;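 active = viability loss from added drug above about 55%, and viability with drug at most 40%, in both replicates, limit read from the data, passing the limit was not always enough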). Conditions: CellTiter-Glo, 72 h, at 10 µM.
Assay [8] can be described thus: 384-well plate pilot, post-Golgi transport modulator project, inhibition of yeast transport mutant growth (AID 636; in the data active = inhibition above about 31%). Conditions: absorbance 615 nm, about 18 h, stronger effect = higher value.
A short description of assay [9]: growth suppression of yeast trafficking mutant, preliminary HTS, modulators of trafficking downstream of Golgi apparatus project, 1536-format plate, OD 615 nm (AID 637; in the data active = inhibition above about 30%). As to conditions: yeast transport mutant growth, absorbance 615 nm, 18 h; stronger effect = higher value.

Structures are written as SMILES. Inconclusive results are not listed. Active and inactive are the calls of the source.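 The calls were made as follows, unless noted: active = viability increase at or above a cutoff of the median across tested compounds plus 3 SD (cut at about 8.5% in these data, passing the limit was not always enough); inconclusive = some gains above the cutoff, reason not given; inactive = the rest.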

In the case of `COc1ccc(OC)c(-c2cc(C(=O)N3CCN(c4ccccc4)CC3)no2)c1`, the growth inhibition in [1] is -11.8% (inactive); in assay [2], 20.3% (inactive). For the same compound, the viability increase in assay [3] was -2.36% (inactive). In addition, the viability (in general, a read-out of living cells in per cent, often relative to untreated cells) in assay [4] was 96.9% (inactive); in [5], 88.8% (inactive). Besides, the inhibition (in general, the relative decrease from the control value, in per cent) in assay [6] was 1.72% (inactive).
On to `O=C(c1cc(C2CC2)on1)N1CCN(c2ccc(F)cc2)CC1`, for which the growth inhibition was -18.2% (inactive) in [1] and -26.9% (inactive) in assay [2]. Besides, in assay [3], the viability increase is -1.75% (inactive). The viability is 96.8% (inactive) in assay [4] and 92.4% (inactive) in assay [5]. Besides, the inhibition in [6] was 1.9% (inactive).
With `O=C(c1cnn2ccccc12)N1CCCc2ccccc21`, the growth inhibition in assay [1] is -3.54% (inactive); in [2] it was -1.29% (inactive). Further, the viability increase in [3] was -1.74% (inactive). Besides, the viability in assay [4] was 97.1% (inactive); in [5], 91.9% (inactive). In addition, in [6], the inhibition was 2.38% (inactive).
As for `COc1ccc(C)cc1NC(=O)CSc1nnc(-c2ccccn2)n1Cc1ccco1`, the growth inhibition was -2.92% (inactive) in [1] and 7.74% (inactive) in [2]. For the same compound, the viability increase in assay [3] is -2.4% (inactive). In addition, the results for the viability in [4] and in assay [5] were 95.7% (inactive) and 88.2% (inactive), respectively. In assay [6], the inhibition is 1% (inactive).
Consider `O=C1c2ccccc2C(Nc2ccc(S(=O)(=O)N3CCOCC3)cc2)N1c1cccnc1` (configuration not stated), for which the growth inhibition was -3.45% (inactive) in [1] and -1.27% (inactive) in [2]. In assay [3], the viability increase was -0.92% (inactive). Further, the viability in assay [4] is 102% (inactive); in assay [5] it was 97% (inactive). Further, the inhibition in [6] was -0.33% (inactive).
As for `C(#Cc1ccccc1)CN1CCN(c2ccccn2)CC1`, the growth inhibition in assay [1] was -7.33% (inactive); in assay [2] it was -2.65% (inactive). In assay [3], the viability increase is -1.2% (inactive). In addition, the figures for the viability in assay [4] and in assay [5] were 98.3% (inactive) and 91.9% (inactive), respectively.
Regarding `Cn1c(-n2c(CCCN3C(=O)c4ccccc4C3=O)nc3ccccc3c2=O)nc2ccccc21`, the growth inhibition was -1.74% (inactive) in assay [1] and 2.53% (inactive) in [2]. Moreover, in assay [3], the viability increase was -3.91% (inactive). The viability in assay [4] was 84.5% (inactive); in [5], 87.2% (inactive). Also, the inhibition in assay [6] was 2.62% (inactive).
Take `Cc1noc(/C=C/NCc2cccnc2)c1S(=O)(=O)N(C)CC(=O)N1CCc2ccccc21`: the figures for the growth inhibition in assay [1] and in [2] were -10.2% (inactive) and -7.69% (inactive), respectively. The viability increase in assay [3] is -3.19% (inactive). The viability in [4] is 91.2% (inactive); in [5] it was 86.4% (inactive). The inhibition in assay [6] is 2.5% (inactive).
Turning to `COc1cccc(CSc2nc3sc(C)c(C)c3c(=O)n2Cc2ccco2)c1`, the growth inhibition was 6.35% (inactive) in assay [1] and 2.66% (inactive) in assay [2]. In addition, the viability increase in assay [3] was 0.35% (inactive). In addition, the viability in assay [4] was 95.7% (inactive); in assay [5] it was 93% (inactive).
As to `CCCCSc1nc2c(c(=O)[nH]c(=O)n2C)n1CCc1ccccc1`, the growth inhibition in assay [1] was -16.6% (inactive); in assay [2], -9.86% (inactive). Further, the viability increase in assay [3] is -3.38% (inactive). The viability was 84.1% (inactive) in [4] and 85.9% (inactive) in assay [5]. The inhibition in assay [6] is 2.35% (inactive).
For `CCCCCCC1C(C#N)=C(N)OC2=C1C(=O)CC(C)(C)C2` (configuration not stated), the growth inhibition in assay [1] is -34.7% (inactive); in assay [2], -40.1% (inactive). Also, the viability increase in [3] was -2.49% (inactive). The figures for the viability in assay [4] and in assay [5] were 102% (inactive) and 96.7% (inactive), respectively. Moreover, the inhibition in assay [6] is 0.505% (inactive).
Turning to `CC1CCN(c2nc3c(c(=O)[nH]c(=O)n3C)n2CCCc2ccccc2)CC1`, the growth inhibition was -15.8% (inactive) in assay [1] and -41.8% (inactive) in assay [2]. For the same compound, the viability increase in assay [3] was -3.5% (inactive). Further, the viability is 79.9% (inactive) in [4] and 72.9% (inactive) in assay [5]. The inhibition in [6] is 1.45% (inactive).
As for `c1ccc(CNc2ncnc3nc[nH]c23)nc1`, the growth inhibition was -12.5% (inactive) in assay [1] and -1.55% (inactive) in [2]. Further, the viability increase in assay [3] was -1.52% (inactive). The viability in assay [4] was 102% (inactive); in assay [5] it was 96.3% (inactive). Further, in assay [6], the inhibition is 1.71% (inactive).
With `Cc1ccc(-c2nc(C(=O)NC3CCCCCC3)no2)cc1`, the growth inhibition was -6.78% (inactive) in [1] and 5.45% (inactive) in assay [2]. Besides, the viability increase in assay [3] is 4.07% (inactive). Also, the viability is 103% (inactive) in [4] and 104% (inactive) in assay [5]. The inhibition in assay [6] was -0.1% (inactive).
With `CCOc1ccccc1C(=O)Nc1ccc2nc(N3CCN(c4ncccn4)CC3)cc(C)c2c1`, the growth inhibition in assay [1] is 5.8% (inactive); in assay [2], -4.81% (inactive). Besides, in [3], the viability increase was -7.45% (inactive). Moreover, the viability in assay [4] was 4.33% (active); in assay [5], 2.14% (active).
Take `COc1ccc(-c2n[nH]c(C)c2-c2cnn(-c3ccccc3)c2)c(O)c1`: the growth inhibition in assay [1] is 5.3% (inactive); in [2], 0.745% (inactive). Also, in assay [3], the viability increase was -2.75% (inactive). Moreover, the figures for the viability in assay [4] and in [5] were 85.2% (inactive) and 92.2% (inactive), respectively. In [6], the inhibition was -0.205% (inactive).
As to `COc1ccc(-c2nc(CS(=O)CC(=O)NCc3ccc4c(c3)OCO4)c(C)o2)cc1` (configuration not stated), the growth inhibition in assay [1] was 4.12% (inactive); in assay [2] it was 14.1% (inactive). The viability increase in [3] is -1.69% (inactive). The viability in [4] was 94.7% (inactive); in [5], 91.1% (inactive). For the same compound, the inhibition in assay [6] was 2.02% (inactive).
Take `O=C(CSc1nnnn1-c1ccccc1)Nc1nsc(-c2ccc(Cl)cc2)n1`: the differential viability (reversal) in assay [7] (H69AR cells + 2 uM doxorubicin, stronger effect = higher value) is -0.79% (inactive). Further, the viability in [7] (H69AR cells + 2 uM doxorubicin, measured here: viability with 2 uM doxorubicin, stronger effect = lower value) came to 54.8%; in assay [7] (H69AR cells, compound alone cytotoxicity) it was 54%. Moreover, the figures for the inhibition in assay [8] and in assay [9] were 0.39% (inactive) and 3.33% (inactive), respectively.
In the case of `COC(=O)CSc1nc2ccc(NC(=O)CSc3nnnn3Cc3ccccc3)cc2s1`, the growth inhibition in [1] is -3.46% (inactive); in assay [2], 13.8% (inactive). Moreover, in assay [3], the viability increase is 1.67% (inactive). The results for the viability in [4] and in [5] were 87.2% (inactive) and 96.9% (inactive), respectively. Further, the inhibition in [6] is 4.05% (inactive).
In the case of `Cc1cc(C)n(-c2nc3ccccc3nc2Nc2ccc3c(c2)OCO3)n1`, the growth inhibition is -18.7% (inactive) in assay [1] and 1.25% (inactive) in [2]. For the same compound, the viability increase in assay [3] was 6.2% (inactive). Moreover, the viability is 87.7% (inactive) in [4] and 81.7% (inactive) in assay [5]. Further, in [6], the inhibition is 6.39% (active).
For `CN(C)c1ccc(CN(C)C2CCCCC2)cc1`, the growth inhibition is 2.59% (inactive) in assay [1] and -6.2% (inactive) in [2]. Further, the viability increase in [3] is -1.65% (inactive). For the same compound, the viability in [4] was 93.1% (inactive); in [5], 89.7% (inactive). Besides, in assay [6], the inhibition was 1.46% (inactive).
`COc1ccc(-c2noc(-c3cc(C)cc(C)c3)n2)cc1OC`: the growth inhibition in assay [1] is -16.5% (inactive); in assay [2], -30.9% (inactive). Moreover, the viability increase in [3] is 4.05% (inactive). Further, the viability in [4] is 100% (inactive); in assay [5], 96.6% (inactive).

(Values after PubChem BioAssay.)
